# Only a selection was taken, and the strongest signals are over-represented in it overall.
# Columns and labels:
# Test in all cases: glycan array binding signal (z-score within array); higher = stronger binding
# Settings in all cases: glycan notation: IUPAC condensed, linker removed
# Fuc(a1-2)Gal = target: Fuc(a1-2)Gal
# Method in brief: (§1)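 The binding signal is a Z-score computed within each array and averaged over linkers. Arrays of the same protein sequence at different concentrations or buffers were also averaged together. Data originate from 3228 arrays in the Consortium for Functional Glycomics database, kept only where the protein sequence was available.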
# Fuc(a1-2)Gal(b1-3)GalNAc = target: Fuc(a1-2)Gal(b1-3)GalNAc
# Method in brief: as §1
# [1] = target: Fuc(a1-2)Gal(b1-3)GlcNAc(b1-2)Man(a1-3)[Fuc(a1-2)Gal(b1-3)GlcNAc(b1-2)Man(a1-6)]Man(b1-4)GlcNAc(b1-4)[Fuc(a1-6)]GlcNAc
# Method in brief: as §1
# [2] = target: Fuc(a1-2)Gal(b1-4)GlcNAc(b1-3)Gal(b1-4)GlcNAc(b1-3)Gal(b1-4)GlcNAc
# Method in brief: as §1
# [3] = target: Fuc(a1-2)Gal(b1-4)GlcNAc(b1-3)[Fuc(a1-3)[Gal(b1-4)]GlcNAc(b1-6)]Gal(b1-4)Glc
# Method in brief: as §1
# [4] = target: Fuc(a1-2)Gal(b1-4)[Fuc(a1-3)]GlcNAc(b1-3)[Neu5Ac(a2-6)Gal(b1-4)GlcNAc(b1-6)]Gal(b1-4)Glc
# Method in brief: as §1
# [5] = target: Fuc(a1-2)[GalNAc(a1-3)]Gal(b1-4)Glc
# Method in brief: as §1
# [6] = target: Fuc(a1-3)[Gal(b1-4)]GlcNAc(b1-3)Gal(b1-4)[Fuc(a1-3)]GlcNAc
# Method in brief: as §1
# [7] = target: Gal(a1-3)Gal(b1-3)GlcNAc(b1-2)Man
# Method in brief: as §1
# Gal(b1-3)GlcNAc = target: Gal(b1-3)GlcNAc
# Method in brief: as §1
# [8] = target: Gal(b1-3)GlcNAc(b1-3)Gal(b1-4)GlcNAc
# Method in brief: as §1
# [9] = target: Gal(b1-3)GlcNAc(b1-3)Gal(b1-4)[Fuc(a1-3)]GlcNAc
# Method in brief: as §1
# Gal(b1-4)GlcNAc(b1-2)Man = target: Gal(b1-4)GlcNAc(b1-2)Man
# Method in brief: as §1
# [10] = target: Gal(b1-4)GlcNAc(b1-2)Man(a1-3)[Man(a1-6)]Man(b1-4)GlcNAc(b1-4)GlcNAc
# Method in brief: as §1
# [11] = target: Gal(b1-4)GlcNAc(b1-2)Man(a1-6)Man(b1-4)GlcNAc(b1-4)GlcNAc
# Method in brief: as §1
# [12] = target: Gal(b1-4)GlcNAc(b1-3)Gal(b1-3)GalNAc
# Method in brief: as §1
# [13] = target: Gal(b1-4)GlcNAc(b1-3)Gal(b1-4)GlcNAc(b1-3)Gal(b1-4)GlcNAc(b1-2)Man(a1-3)[Gal(b1-4)GlcNAc(b1-3)Gal(b1-4)GlcNAc(b1-3)Gal(b1-4)GlcNAc(b1-2)Man(a1-6)]Man(b1-4)GlcNAc(b1-4)[Fuc(a1-6)]GlcNAc
# Method in brief: as §1
# [14] = target: Gal3S(b1-4)[Fuc(a1-3)]GlcNAc
# Method in brief: as §1
# Gal6S(b1-4)Glc = target: Gal6S(b1-4)Glc
# Method in brief: as §1
# [15] = target: GlcA3S(b1-3)Gal(b1-4)GlcNAc(b1-3)Gal(b1-4)Glc
# Method in brief: as §1
# [16] = target: GlcNAc(b1-2)Man(a1-3)[GlcNAc(b1-4)][GlcNAc(b1-2)Man(a1-6)]Man(b1-4)GlcNAc(b1-4)[Fuc(a1-6)]GlcNAc
# Method in brief: as §1
# [17] = target: GlcNAc(b1-2)[GlcNAc(b1-4)]Man(a1-3)[GlcNAc(b1-4)][GlcNAc(b1-2)[GlcNAc(b1-6)]Man(a1-6)]Man(b1-4)GlcNAc(b1-4)[Fuc(a1-6)]GlcNAc
# Method in brief: as §1
# [18] = target: GlcNAc(b1-2)[GlcNAc(b1-6)]Man(a1-6)[GlcNAc(b1-2)Man(a1-3)]Man(b1-4)GlcNAc(b1-4)GlcNAc
# Method in brief: as §1
# GlcNAc(b1-3)Gal(b1-4)Glc = target: GlcNAc(b1-3)Gal(b1-4)Glc
# Method in brief: as §1
# [19] = target: GlcNAc(b1-3)Gal(b1-4)GlcNAc(b1-3)Gal(b1-4)GlcNAc(b1-2)[GlcNAc(b1-3)Gal(b1-4)GlcNAc(b1-3)Gal(b1-4)GlcNAc(b1-6)]Man(a1-6)[GlcNAc(b1-3)Gal(b1-4)GlcNAc(b1-3)Gal(b1-4)GlcNAc(b1-2)Man(a1-3)]Man(b1-4)GlcNAc(b1-4)[Fuc(a1-6)]GlcNAc
# Method in brief: as §1
# [20] = target: GlcNAc(b1-3)Gal(b1-4)GlcNAc(b1-6)[Gal(b1-3)]GalNAc
# Method in brief: as §1
# [21] = target: GlcNAc(b1-3)Gal(b1-4)GlcNAc(b1-6)[GlcNAc(b1-3)]Gal(b1-4)GlcNAc
# Method in brief: as §1
# GlcNAc(b1-3)Man = target: GlcNAc(b1-3)Man
# Method in brief: as §1
# [22] = target: GlcNAc(b1-3)[GlcNAc(b1-6)]Gal(b1-4)GlcNAc
# Method in brief: as §1
# Kdn(a2-3)Gal(b1-4)Glc = target: Kdn(a2-3)Gal(b1-4)Glc
# Method in brief: as §1
# MurNAc(b1-4)GlcNAc = target: MurNAc(b1-4)GlcNAc
# Method in brief: as §1
# [23] = target: Neu5Ac(a2-3)Gal(b1-3)GalNAc(b1-4)[Neu5Ac(a2-3)]Gal(b1-4)Glc
# Method in brief: as §1
# [24] = target: Neu5Ac(a2-3)Gal(b1-3)GalNAc(b1-4)[Neu5Ac(a2-8)Neu5Ac(a2-3)]Gal(b1-4)Glc
# Method in brief: as §1
# [25] = target: Neu5Ac(a2-3)Gal(b1-3)GlcNAc(b1-2)Man
# Method in brief: as §1
# [26] = target: Neu5Ac(a2-3)Gal(b1-3)[Fuc(a1-4)]GlcNAc
# Method in brief: as §1
# Neu5Ac(a2-3)Gal(b1-4)Glc = target: Neu5Ac(a2-3)Gal(b1-4)Glc
# Method in brief: as §1
# [27] = target: Neu5Ac(a2-3)Gal(b1-4)GlcNAc(b1-2)Man(a1-3)[Neu5Ac(a2-3)Gal(b1-4)GlcNAc(b1-2)Man(a1-6)]Man(b1-4)GlcNAc(b1-4)[Fuc(a1-6)]GlcNAc
# Method in brief: as §1
# [28] = target: Neu5Ac(a2-3)Gal(b1-4)GlcNAc(b1-2)[Neu5Ac(a2-3)Gal(b1-4)GlcNAc(b1-4)]Man(a1-3)[GlcNAc(b1-4)][Neu5Ac(a2-3)Gal(b1-4)GlcNAc(b1-2)[Neu5Ac(a2-3)Gal(b1-4)GlcNAc(b1-6)]Man(a1-6)]Man(b1-4)GlcNAc(b1-4)GlcNAc
# Method in brief: as §1
# [29] = target: Neu5Ac(a2-3)Gal(b1-4)GlcNAc(b1-2)[Neu5Ac(a2-3)Gal(b1-4)GlcNAc(b1-6)]Man(a1-6)[Neu5Ac(a2-3)Gal(b1-4)GlcNAc(b1-2)Man(a1-3)][GlcNAc(b1-4)]Man(b1-4)GlcNAc(b1-4)GlcNAc
# Method in brief: as §1
# [30] = target: Neu5Ac(a2-3)Gal(b1-4)GlcNAc(b1-3)Gal(b1-4)GlcNAc(b1-3)[Neu5Ac(a2-3)Gal(b1-4)GlcNAc(b1-3)Gal(b1-4)GlcNAc(b1-6)]GalNAc
# Method in brief: as §1
# [31] = target: Neu5Ac(a2-3)Gal(b1-4)GlcNAc(b1-3)GalNAc
# Method in brief: as §1
# [32] = target: Neu5Ac(a2-3)Gal(b1-4)GlcNAc(b1-3)[Neu5Ac(a2-3)Gal(b1-4)GlcNAc(b1-6)]GalNAc
# Method in brief: as §1
# [33] = target: Neu5Ac(a2-3)Gal(b1-4)[Fuc(a1-3)]GlcNAc(b1-3)GalNAc
# Method in brief: as §1
# [34] = target: Neu5Ac(a2-6)Gal(b1-4)GlcNAc(b1-2)Man(a1-3)[Man(a1-6)]Man(b1-4)GlcNAc(b1-4)GlcNAc
# Method in brief: as §1
# [35] = target: Neu5Ac(a2-6)Gal(b1-4)GlcNAc(b1-2)Man(a1-3)[Neu5Ac(a2-6)Gal(b1-4)GlcNAc(b1-2)Man(a1-6)]Man(b1-4)GlcNAc(b1-4)[Fuc(a1-6)]GlcNAc
# Method in brief: as §1
# [36] = target: Neu5Ac(a2-6)Gal(b1-4)GlcNAc(b1-3)Gal(b1-4)GlcNAc(b1-2)Man(a1-3)[Neu5Ac(a2-6)Gal(b1-4)GlcNAc(b1-3)Gal(b1-4)GlcNAc(b1-2)Man(a1-6)]GalNAc
# Method in brief: as §1
# [37] = target: Neu5Ac(a2-6)Gal(b1-4)GlcNAc(b1-3)Gal(b1-4)GlcNAc(b1-3)GalNAc
# Method in brief: as §1
# [38] = target: Neu5Ac(a2-6)GalNAc(b1-4)GlcNAc
# Method in brief: as §1
# [39] = target: Neu5Ac(a2-6)GlcNAc(b1-4)GlcNAc(b1-4)GlcNAc
# Method in brief: as §1
# [40] = target: Neu5Ac(a2-8)Neu5Ac(a2-3)Gal(b1-3)GalNAc(b1-4)[Neu5Ac(a2-3)]Gal(b1-4)Glc
# Method in brief: as §1
# [41] = target: Neu5Ac(a2-8)Neu5Ac(a2-3)Gal(b1-4)GlcNAc
# Method in brief: as §1
# [42] = target: Neu5Ac(a2-8)Neu5Ac(a2-3)[Gal(b1-3)GalNAc(b1-4)]Gal(b1-4)Glc
# Method in brief: as §1
# [43] = target: Neu5Ac9Ac(a2-3)Gal(b1-3)GlcNAc
# Method in brief: as §1
# Neu5Gc(a2-3)Gal(b1-4)Glc = target: Neu5Gc(a2-3)Gal(b1-4)Glc
# Method in brief: as §1
binder,measurement,setting,value
LlpB (Pseudomonas fluorescens) (protein) MGSSHHHHHHSSGLVPRGSHMASSGFRIILFNSANNGTAILPPRNCLVAGQYLESPSKRYKLILEADGNLRLYDNGVPIWVADSSVPYTYVDNRPNTNLVTCFYMQGSAFLVDRVGSRTWATIGDWIDGAADRAYLQVQDDGNVVVVDGVPRWARFGFTPAALPNRGVFYPDHGTGPLPSFPVWSWTF,glycan array binding signal (z-score),Fuc(a1-2)Gal,-0.044
same,glycan array binding signal (z-score),Fuc(a1-2)Gal(b1-3)GalNAc,-0.631
same,glycan array binding signal (z-score),[1],-0.114
same,glycan array binding signal (z-score),[2],2.58
same,glycan array binding signal (z-score),[3],-0.33
same,glycan array binding signal (z-score),[4],0.032
same,glycan array binding signal (z-score),[5],-0.54
same,glycan array binding signal (z-score),[6],1.4
same,glycan array binding signal (z-score),[7],0.466
same,glycan array binding signal (z-score),Gal(b1-3)GlcNAc,0.344
same,glycan array binding signal (z-score),[8],0.129
same,glycan array binding signal (z-score),[9],0.523
same,glycan array binding signal (z-score),Gal(b1-4)GlcNAc(b1-2)Man,3.72
same,glycan array binding signal (z-score),[10],0.362
same,glycan array binding signal (z-score),[11],-0.158
same,glycan array binding signal (z-score),[12],-0.092
same,glycan array binding signal (z-score),[13],2.11
same,glycan array binding signal (z-score),[14],-1.03
same,glycan array binding signal (z-score),Gal6S(b1-4)Glc,-1.15
same,glycan array binding signal (z-score),[15],-1.73
same,glycan array binding signal (z-score),[16],1.22
same,glycan array binding signal (z-score),[17],-0.095
same,glycan array binding signal (z-score),[18],0.893
same,glycan array binding signal (z-score),GlcNAc(b1-3)Gal(b1-4)Glc,-0.719
same,glycan array binding signal (z-score),[19],0.375
same,glycan array binding signal (z-score),[20],1.38
same,glycan array binding signal (z-score),[21],-0.837
same,glycan array binding signal (z-score),GlcNAc(b1-3)Man,0.669
same,glycan array binding signal (z-score),[22],-0.461
same,glycan array binding signal (z-score),Kdn(a2-3)Gal(b1-4)Glc,3.03
same,glycan array binding signal (z-score),MurNAc(b1-4)GlcNAc,2.54
same,glycan array binding signal (z-score),[23],2.9
same,glycan array binding signal (z-score),[24],-1.93
same,glycan array binding signal (z-score),[25],2.63
same,glycan array binding signal (z-score),[26],2.3
same,glycan array binding signal (z-score),Neu5Ac(a2-3)Gal(b1-4)Glc,2.98
same,glycan array binding signal (z-score),[27],-0.332
same,glycan array binding signal (z-score),[28],1.21
same,glycan array binding signal (z-score),[29],-0.505
same,glycan array binding signal (z-score),[30],-0.12
same,glycan array binding signal (z-score),[31],-0.794
same,glycan array binding signal (z-score),[32],-0.411
same,glycan array binding signal (z-score),[33],0.993
same,glycan array binding signal (z-score),[34],2.88
same,glycan array binding signal (z-score),[35],3.58
same,glycan array binding signal (z-score),[36],2.6
same,glycan array binding signal (z-score),[37],-0.312
same,glycan array binding signal (z-score),[38],-0.182
same,glycan array binding signal (z-score),[39],2.47
same,glycan array binding signal (z-score),[40],2.81
same,glycan array binding signal (z-score),[41],-1.02
same,glycan array binding signal (z-score),[42],-1.03
same,glycan array binding signal (z-score),[43],-0.008
same,glycan array binding signal (z-score),Neu5Gc(a2-3)Gal(b1-4)Glc,0.956
